SARS PLpro yeast: SARS-CoV PLP inhibition in yeast. 330,000 compounds, 0.19% hits. AID 485353. S. cerevisiae expressing SARS-CoV PLpro, growth rescue. Potency, µM (highest dose often 32.9 µM), most hits filed as activators; calls by dose curve; further: nearly all actives have a fitted effect of over 55% in size
AmpC inh no detg: inhibitors of E. coli AmpC beta-lactamase without detergent; P00811; AmpC nitrocefin hydrolysis, absorbance 480 nm, 0.0001% Triton; Potency, µM (doses to about 57.1 µM), most hits filed as inhibitors; 330,000 compounds, 0.52% hits; AID 485341; further: nearly all actives have a fitted effect of over 20% in size
Target sequence (P00811 whole entry, looked up): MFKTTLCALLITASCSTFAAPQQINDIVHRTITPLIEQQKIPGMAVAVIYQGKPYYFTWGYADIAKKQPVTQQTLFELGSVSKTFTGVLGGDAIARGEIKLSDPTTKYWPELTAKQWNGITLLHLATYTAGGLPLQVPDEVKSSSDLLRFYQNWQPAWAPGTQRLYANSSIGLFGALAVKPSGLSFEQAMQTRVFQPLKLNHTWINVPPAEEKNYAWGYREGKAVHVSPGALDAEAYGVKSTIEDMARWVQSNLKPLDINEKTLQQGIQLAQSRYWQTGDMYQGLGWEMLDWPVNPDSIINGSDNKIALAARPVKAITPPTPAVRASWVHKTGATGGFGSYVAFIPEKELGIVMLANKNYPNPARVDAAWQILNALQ
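20 mM phosphate pH 7.0 + 0.01% (detergent screen) or 0.0001% Triton X-100; 5.3 nM AmpC reagent; cpd preinc 15 min RT; nitrocefin (800 uM stock) to start; A480 q20 s × 4 min; Activity was normalised to no-enzyme and no-compound control wells.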
AmpC detergent: AmpC beta-lactamase inhibition with detergent present. P00811. Potency, µM (highest dose often 114 µM), usual class: inhibitors. AID 485294. AmpC hydrolysis of nitrocefin, absorbance 480 nm, 0.01% Triton. 370,000 compounds, 0.041% hits; further: nearly all actives have a fitted effect of over 25% in size
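AmpC (5.3 nM in the dispensed reagent) in 20 mM phosphate pH 7.0 with 0.01% (detergent screen) or 0.0001% Triton X-100 was preincubated with compounds for 15 min at room temperature. Nitrocefin was then added from an 800 uM solution, and hydrolysis was followed at 480 nm.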
Cycloheximide cs: affects cycloheximide protein synthesis inhibition readout, counter-screen; 300,000 compounds, 12% hits; cell reporter, cycloheximide protein synthesis inhibition counterscreen; max response, %; in the data active means max response mostly above about 13%, no sharp cut-off; inactive means mostly below about 14%; further: read at 38.3 µM for the half of the compounds with a filed dose
Shiga inhibitor: inhibitors of Shiga toxin in Vero cells; Vero cells, Shiga toxin protein synthesis inhibition reporter; inhibition, % at 38.7 µM; 290,000 compounds, 9.2% hits; in the data active means inhibition mostly above about 28%, no sharp cut-off; inactive means mostly below about 43%
AMA1 RON2 block: AMA1-RON2 (P. falciparum) interaction inhibition; AlphaScreen AMA1-biotinylated RON2 peptide binding; Potency, µM (titrated, usually from 58.2 µM), hits mostly inhibitors; AID 720542; 360,000 compounds, 0.2% hits; further: nearly all actives have a fitted effect of over 45% in size
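AMA1 (3D7) with his tag at 25 nM final met compounds first, then biotinylated RON2 peptide at 25 nM; detection used donor plus acceptor beads, 10 µg/mL apiece, read by AlphaScreen after 30 min at room temperature.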
Of the large screens only hits and unclear results are named; the others gave an inactive call; ! = not active in a repeat. The entries come from a sample that favours hits as a whole. Unless noted, the call rests on the fitted dose curve; in most records, active means well fitted curve in the direction sought with a large enough effect; inconclusive means small, poorly fitted or top-dose-only effect, or another doubt; inactive means no such curve, though single readings can be large; an effect the other way counts as inactive or inconclusive.

Cc1nc(Nc2ccc(C(=O)O)cc2)sc1-c1ccccc1	Cycloheximide cs 52.9, Shiga inhibitor 84.1
CCCCNC(=O)Nc1ccon1	AmpC detergent inconclusive
CCCCCc1nnc(NC(=O)C2COc3ccccc3O2)s1 (centres undefined)	Cycloheximide cs 30, Shiga inhibitor 39
CCOC(=O)Cc1csc(NC(=O)COc2ccc(C)c(C)c2)n1	Cycloheximide cs 33, Shiga inhibitor 41
O=C(C1CCC(CNc2c(N3CCCCC3)c(=O)c2=O)CC1)N1CCN(c2ccccn2)CC1 (centres undefined)	none
CCN1C(=O)/C(=C/C=C2\C=CN(CC)c3ccccc32)SC1=S	AmpC detergent inconclusive, AMA1 RON2 block inconclusive
c1ccc(C2CC(c3cccs3)=NN2c2ccccc2)cc1 (centres undefined)	Cycloheximide cs 33, Shiga inhibitor 94
CCC(C)n1ncn(-c2ccc(N3CCN(c4ccc(O)cc4)CC3)cc2)c1=O (centres undefined)	none
Cc1ccsc1C(=O)N/N=C/c1ccc2c(c1)OCO2	Cycloheximide cs 42, Shiga inhibitor 78
O=[N+]([O-])c1cccc2c(N3CCCC3)ccnc12	Cycloheximide cs 21
CCOC(=O)c1cccc(NC(=O)CCNS(=O)(=O)c2cccc3nonc23)c1	none
CCc1ccc2c(COC(=O)c3n[nH]c4ccccc34)cc(=O)oc2c1	Cycloheximide cs 46.4, Shiga inhibitor 93.5
COc1ccc(NC(=O)CSc2nc3ccc(OC)cc3[nH]2)cc1	none
Cc1cccc(CN2CCc3c(OCC(=O)NCc4ccco4)cccc3C2=O)c1	Cycloheximide cs 13
CCN1CCN(/C=N/c2nc(C)cs2)CC1	AmpC detergent inconclusive, Cycloheximide cs 33, Shiga inhibitor 76
COc1ccc(/C=C(/C#N)C(=O)Nc2ccc(C)cc2C)cc1C(=O)O	none
CC(C)C(=O)N=c1sc2cc(F)cc(F)c2n1C	AmpC detergent inconclusive
CCc1ccc(NC(=O)CSc2ccc(-c3cccnc3)nn2)cc1	none
O=C1c2ccccc2S(=O)(=O)N1CC1CC(c2ccccc2)=NO1 (centres undefined)	Cycloheximide cs 44, Shiga inhibitor 89
CCCN(CC(=O)Nc1ccccc1C)C(=O)c1ccc(S(=O)(=O)N2CCC(C)CC2)cc1	none (no result: Cycloheximide cs, Shiga inhibitor)
CC(NC(=O)CCc1nnc(-c2ccccc2)o1)c1ccccc1 (centres undefined)	Cycloheximide cs 35.3, Shiga inhibitor 124.1
Cc1ccc2c(COC(=O)c3c(C)noc3C)cc(=O)oc2c1	none
Cc1ccc(CC(=O)Nc2nc3ccccc3s2)cc1	AmpC inh no detg inconclusive, Cycloheximide cs 39.9, Shiga inhibitor 174.4
CCOc1ccccc1/C=N/NC(=O)c1cccc(Cl)c1	Shiga inhibitor 57
COc1ccc(OC)c(CNC(=O)COc2cc(=O)n(C)c3ccccc23)c1	none (no result: SARS PLpro yeast, AmpC inh no detg, AmpC detergent, Cycloheximide cs, Shiga inhibitor)
C/C(=N/NC(=O)CNC(=O)c1ccco1)c1ccco1	none
Cc1ccc2nc(-c3cccc(S(=O)(=O)N4CC(C)OC(C)C4)c3)cn2c1 (centres undefined)	Cycloheximide cs 17.0
COc1ccc(C2NC(=O)CCC2[N+](=O)[O-])c(OC)c1 (centres undefined)	none
CCNC(=O)COc1ccc(S(=O)(=O)Nc2ccccc2)cc1	none
COc1ccc(C2/C=C\CN(Cc3ccccc3)CC(=O)N2Cc2ccc(F)cc2)cc1 (centres undefined)	none (no result: SARS PLpro yeast, AmpC inh no detg, AmpC detergent, AMA1 RON2 block)
N#Cc1cc2ccccc2nc1SCc1ccccn1	Cycloheximide cs 59, Shiga inhibitor 147
O=C(Nc1cc(Br)ccc1O)c1cc(-c2ccccc2)on1	AmpC detergent inconclusive, Cycloheximide cs 13.6
Cc1nn(CCO)c2c1C(=O)CCC2	none
Cc1ccc2c(cnn2C(=O)CCCC(=O)NCc2cccc(F)c2)c1	none
CC1C(C#N)=C(N)OC2=C1C(=O)CC(C)(C)C2 (centres undefined)	none
CCN1CCN(c2ccc(S(=O)(=O)N3CCOCC3)cc2NC(=O)c2cccc([N+](=O)[O-])c2)CC1	none (no result: AmpC detergent, Cycloheximide cs, Shiga inhibitor)
O=C(Nc1cnn(Cc2ccc(F)cc2)c1)C(c1ccccc1)c1ccccc1	none
O=C(O)CCCC(=O)Nc1nc(-c2ccccc2)cs1	none
COc1ccc(-c2csc(=Nc3ccccc3)n2CCO)cc1	AmpC detergent inconclusive, Cycloheximide cs 16, Shiga inhibitor 41
COc1ccc2nc(SCC(=O)Nc3nccs3)[nH]c2c1	Cycloheximide cs 20, Shiga inhibitor 43
COc1ccc2c(c1)OC(=O)CC2c1cc(OC)c(OC)c(OC)c1 (centres undefined)	none (no result: AmpC detergent)
CN(C)c1ccc(/C=C2/SC(=O)N(CCN=C3NS(=O)(=O)c4ccccc43)C2=O)cc1	Cycloheximide cs 29, Shiga inhibitor 63
CCOC(=O)c1sc(=NC(=O)c2ccc(OC(C)C)cc2)n(C)c1C	AmpC detergent inconclusive
COc1ccc(CN(Cc2ccccn2)S(=O)(=O)c2ccc(-n3cnnn3)c(OC)c2)cc1	AmpC detergent inconclusive
O=C(Oc1ccc(-c2cnc3ccccc3n2)cc1)c1cccc([N+](=O)[O-])c1	Cycloheximide cs 25.6, Shiga inhibitor 41.4
COc1cccc(C2Oc3ccccc3C3CC(c4cccs4)=NN32)c1 (centres undefined)	Cycloheximide cs 50.5, Shiga inhibitor 79.4
COc1ccc2nc(SCC(=O)C(C)(C)C)[nH]c2c1	Cycloheximide cs 43, Shiga inhibitor 65
CCOC(=O)N1CCN(CC(O)COc2ccc(CC)cc2)CC1 (centres undefined)	none
CCc1c(C(=O)Nc2ccc(C)c(C)c2)[nH]c(C)c1C(C)=O	Cycloheximide cs 40, Shiga inhibitor 84
O=C(Nc1ccc(C(=O)NCCCN2CCCCC2)cc1)C1=CSCCO1	none
COc1ccc(/C=C2\CCn3c2nc2cc(C(=O)O)ccc2c3=O)cc1OC	none
CC(C)(C)c1cc(N2CCOCC2)n2ncc(-c3ccc(Cl)cc3)c2n1	Cycloheximide cs 31
CCOc1cc(CN2CCN(c3ncccn3)CC2)ccc1OC	none

From PubChem BioAssay
